Compound activity from PubChem.
PERK inhibitor: block of dimerizer-induced PERK translation repression, primary screen, PERK inhibitor project, CHO PERK-DD cells, SEAP luminescence, HTS. 0.17% of 220,000 active. Eukaryotic translation initiation factor 2-alpha kinase 3 (Homo sapiens), Q9NZJ5. AID 1416, 2008. inhibition, % at 5.6 µM. CHO PERK-DD fusion, SEAP luminescence translation reporter;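 active means inhibition above the mean inhibition of all tested compounds plus 3 SD, set separately per screening campaign, cut at about 2.9% in these data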;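 further: PERK kinase domain activated by AP20187 dimerizer at 100 nM; 0% = DMSO with dimerizer and 100% = rapamycin at 8.4 µM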
PABP1 MLLE inh: inhibitors of PABP1 MLLE–PAM2 peptide binding, primary screen, biochemical, fluorescence polarization, FITC-PAM2, GST-MLLE. inhibition, % at 20 µM. 0.36% of 360,000 active. Polyadenylate-binding protein 1 (Homo sapiens), P11940; in the data active means inhibition above about 35%, passing the limit was not always enough;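 further: plate controls were DMSO wells with GST-MLLE for no effect and wells lacking GST-MLLE protein for full effect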
Target sequence (P11940 whole entry, looked up): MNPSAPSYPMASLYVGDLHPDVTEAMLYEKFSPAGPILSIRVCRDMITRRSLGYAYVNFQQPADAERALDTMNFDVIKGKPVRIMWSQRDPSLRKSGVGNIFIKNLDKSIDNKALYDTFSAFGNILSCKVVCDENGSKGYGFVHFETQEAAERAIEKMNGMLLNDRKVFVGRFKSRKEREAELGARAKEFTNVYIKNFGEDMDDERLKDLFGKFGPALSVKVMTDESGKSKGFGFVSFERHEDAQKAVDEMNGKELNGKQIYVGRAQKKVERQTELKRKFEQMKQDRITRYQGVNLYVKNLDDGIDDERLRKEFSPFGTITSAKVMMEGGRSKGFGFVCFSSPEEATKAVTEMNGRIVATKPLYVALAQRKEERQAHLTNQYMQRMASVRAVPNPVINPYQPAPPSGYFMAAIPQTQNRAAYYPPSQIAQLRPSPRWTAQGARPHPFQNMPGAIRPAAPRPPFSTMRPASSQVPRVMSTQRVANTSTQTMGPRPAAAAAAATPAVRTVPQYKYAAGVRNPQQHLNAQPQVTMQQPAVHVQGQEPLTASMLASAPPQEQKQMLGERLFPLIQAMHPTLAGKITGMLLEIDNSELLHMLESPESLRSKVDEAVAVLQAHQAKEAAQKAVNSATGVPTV
PABP FP inh: PABP poly(A) RNA binding inhibitors, primary screen, biochemical, fluorescence polarization, uHTS. AID 2014, 2009. inhibition, % at 35 µM. 1% of 290,000 active;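 further: calls also rest on retests at 20 µM and on dose response follow-up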
eIF4E 4G PPI: eIF4E–eIF4G protein interaction inhibitors, primary screen, biochemical, uHTS, TR-FRET, eIF4GI fragment. 0.37% of 220,000 active. Eukaryotic translation initiation factor 4E (Mus musculus) + Eukaryotic translation …. TR-FRET eIF4E-eIF4GI(517-606) binding, 2 h. inhibition, % at 21.7 µM. AID 782, 2007;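 active means inhibition above about 30%, limit read from the data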;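 further: 0% = full FRET control wells and 100% = background wells lacking eIF4GI fragment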
eIF4H inh: human eIF4H binding inhibitors, primary screen, translation initiation inhibitor project, biochemical, uHTS, fluorescence polarization. Eukaryotic translation initiation factor 4H (Homo sapiens), Q15056. eIF4H fluorescence polarization binding assay. inhibition, % at 35 µM. 0.94% of 290,000 active;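 further: calls also rest on retests at 20 µM and on dose response follow-up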
An asterisk follows results filed as active; ? = inconclusive; . = no result shown; + = active, no number; [ ] = remark or other dose. Rows were chosen to be rich in hits. Some 1.6% of all compounds tested hit in one or more screens of this group. Unless noted, how the calls were made is not given here.

SMILES	PERK inhibitor	PABP1 MLLE inh	PABP FP inh	eIF4E 4G PPI	eIF4H inh
C[C@@H]1CCC2[C@](C)(CO)[C@@H](O)CC[C@]2(C)[C@@]12CC[C@@](CO)(CC(=O)O)O2 (stereo partly drawn)	.	53.1*	-6.4	.	-11.1
COc1ccc(Nc2nc(N)nc(CSc3nnc(N)s3)n2)cc1	0.7	1.5	-0.6	-8.1	4.9
COc1ccc2c(COC(=O)CC3Sc4ccccc4NC3=O)cc(=O)oc2c1 (stereo not drawn)	-0.2	-29.5	-3.4	12.1	29.0
O=c1[nH]cnc2c1ncn2C1CCC(CO)O1 (stereo not drawn)	.	0.1	.	.	.
CC(C)=CCc1c(O)ccc2c1OC(c1ccc(O)c(O)c1)CC2=O (stereo not drawn)	1.1	-19.4	6.8	3.1	9.3
CCc1cc(C(=O)Cc2cnn(-c3ccccc3)c2)c(O)cc1O	0.7	3.6	3.6	19.1	-6.2
COc1ccc(CNC(=O)C2CCN(C(=O)[C@@H]3Cc4ccccc4CN3)CC2)cc1	.	-6.9	20.4	.	-7.0
CC1CN(C(=O)c2ccc(NS(=O)(=O)c3ccc(C(C)(C)C)cc3)cc2)CC(C)O1 (stereo not drawn)	.	8.5	-5.1	.	-1.5
CC12CCC(=O)C=C1CCCC2=O (stereo not drawn)	.	-14.4	.	.	.
CCNc1ccc(Br)cc(C(=O)/C=C/c2ccc3c(c2)OCO3)c1=O	-0.3	-57.0	38.3*	27.4	78.5*
O=C(N/N=C/c1ccc([N+](=O)[O-])o1)C1CCCC1	.	12.5	14.3	.	23.1
O=C(c1cccn2c(=O)c3cc(Cl)ccc3nc12)N1CCN(Cc2ccc3c(c2)OCO3)CC1	-0.9	5.0	11.4	46.1*[fluorescence artefact?]	-5.0
O=C(Cn1cc([N+](=O)[O-])ccc1=O)NCC(=O)Nc1ccc(F)c(F)c1F	.	1.2	.	.	.
CCc1nn2c(=O)cc(COc3ccc(/C=C4\C(=N)N5N=C(C)SC5=NC4=O)cc3)nc2s1	0.3	-3.3	+	20.7	70.3*
COc1ccc(NC(=O)c2nn(C34CC5CC(CC(C5)C3)C4)cc2[N+](=O)[O-])cc1	-0.4	7.8	57.3*	7.8	11.8*
CCN(CC)c1ccc(/C=C2\CCC(/C=C(\C#N)C(=O)Nc3ccccc3F)=C2N2CCOCC2)cc1	0.7	-77.8	1.4	1.4	61.3*
CCn1c(C)nc2cc(C(=O)NN=Cc3ccc([N+](=O)[O-])cc3)ccc21	.	0.2	.	.	.
CCc1ccccc1OCC(=O)N1CCN(c2ncccn2)CC1	.	-0.6	.	.	.
CSc1ncnc2c1ncn2CCCN(C)Cc1ccco1	.	20.2	.	.	.
COc1ccc(C(=S)Nc2ccc(C)cc2)cc1	1.1	39.5*	3.4	6.6	2.4
CC(C)(C)c1cc(NC(=O)C2(C)CCN2C(=O)c2ccccc2CCc2ccccc2)no1 (stereo not drawn)	.	0.8	.	.	.
CCC(C(=O)NC(C)CCc1ccco1)n1nc(C)n2c(cc3occc32)c1=O (stereo not drawn)	-0.6	-3.2	1.9	49.8*	0.4
CCCSc1nnc(N2C(=O)C(O)=C(C(=O)c3ccco3)C2c2ccccc2F)s1 (stereo not drawn)	.	18.8	94.6*	.	?
Cc1nn2c3c(cnc2c1-c1ccc(Cl)cc1)C(=O)CC(c1ccco1)C3 (stereo not drawn)	.	-1.5	32.4*	.	61.4*
C=CCn1c(C)cc(C(=O)CSc2nnc(-c3cccc(S(=O)(=O)N(CC)CC)c3)o2)c1C	0.3	-97.3	-7.7	-18.3	6.9
SMILES	PERK inhibitor	PABP1 MLLE inh	PABP FP inh	eIF4E 4G PPI	eIF4H inh
CCOCCCNC(=S)N1CCC(NC(=O)c2ccco2)CC1	0.0	-23.1	67.6*	0.4	-8.5
CNC(=S)NN=C(C)c1ccc(OC)cc1O	.	43.1*	.	.	.
Fc1ccc(Br)cc1C1C=C(c2cccnc2)Nc2ncnn21 (stereo not drawn)	0.4	47.8*	14.1	-0.8	4.8
COc1ccc(C2(C)NC(=O)N(CC(=O)c3cc(C)n(C4CC4)c3C)C2=O)cc1OC (stereo not drawn)	.	-4.0	.	.	.
O=C(O)c1ccc(CNc2ccccc2C(=O)O)cc1	0.8	0.5	76.8*	-2.2	77.4*
CSCCC(NC(=O)c1ccc(Cl)cc1Cl)C(=O)N(C)Cc1nc2ccccc2c(=O)[nH]1 (stereo not drawn)	.	9.1	.	.	.
COCCNC(=O)c1ccc(-n2c(SCc3ccncc3)nc3ccccc3c2=O)cc1	-0.9	2.4	71.3*	1.9	+
COc1ccc(/C=C2\C(=O)NC(=S)N2C(=O)c2ccc(F)cc2)cc1	0.9	-167.4	-0.5	6.7	48.1
Nc1c(OS(=O)(=O)c2ccccc2)cccc1OS(=O)(=O)c1ccccc1	.	-14.4	.	.	.
CN1CCN(C(c2ccc(C(F)(F)F)cc2)c2cc(Cl)c3cccnc3c2O)CC1 (stereo not drawn)	.	.	-4.8	.	2.8
Cc1cc[n+](CC(=O)c2ccc(NC(=O)c3ccccc3)cc2)cc1	0.5	16.4	-6.8	7.3	1.9
O=C(c1ccc(Cl)cc1)C1CCN(C(=S)Nc2ccccc2)CC1	.	-99.8	.	.	.
CCN(CC)S(=O)(=O)c1ccc(C(C)NC(=O)C2CCCN2C(=O)c2cccs2)cc1 (stereo not drawn)	.	-74.1	.	.	.
Cc1sc2ncnc(NCc3ccco3)c2c1C	-0.5	-2.2	44.9*	3.6	66.0*
O=C1C(Cl)=C(N2CCCCC2)C(=O)C(Cl)=C1c1cnc(N2CCCCC2)s1	-0.1	48.4*	-7.9	37.2*[fluorescence artefact?]	?
NC(=S)N=Nc1c(O)[nH]c2c(Cl)cc(Cl)cc12	.	45.2*	.	.	.
Cc1ccccc1-n1c(N)cc(=O)[nH]c1=S	0.8	27.4	-2.2	-2.5	-0.9
Oc1ccc(C=Nc2cccc3ncccc23)c(O)c1	-0.5	23.3	33.1*	5.1	58.3
CCN1CCN(C(=O)c2cc3cc([N+](=O)[O-])ccc3oc2=O)CC1	0.5	6.7	13.5	4.7	0.2
COCCNc1nc(-c2cc(C)n(CCc3ccc(OC)cc3)c2C)cs1	0.2	-60.6	-1.0	13.8	88.2
CC(=O)Nc1ccc2c(c1)OCCO2	1.2	-6.5	-6.9	.	-6.1
O=[n+]1c2c(n([O-])c3cc(F)c(F)cc31)CCCC2	-0.3	16.4	32.6	10.5	65.6*
COc1ccc2c(c1)c(=O)oc1cc(OCC(=O)NC3CCCCC3)ccc12	0.5	-12.9	18.2	6.8	91.1*
COc1cc(NS(=O)(=O)c2ccc(NC(=S)NC(=O)c3sc4ccccc4c3Cl)cc2)nc(OC)n1	0.9	48.0*	15.1	-2.5	7.4
CCCCN(C(=O)c1cccs1)C1CCS(=O)(=O)C1 (stereo not drawn)	.	3.7	.	.	.
CC(=O)c1c(OC(=O)c2ccccc2)ccnc1C(F)(F)F	.	4.4	.	.	.
